Measurements reported in paper PMC4336329 (PLoS ONE, 2015).
Out of some 310,000 compounds screened, about 14,000 (4.5%) showed an effect of 50% or more. Effects have a minus sign here. The full list was thinned out, with strong results kept by preference.

What follows are compounds tested against human ether-à-go-go-related gene (hERG) potassium channel (human, UniProt Q12809) (assay: primary screen, population patch clamp on CHO cells stably expressing hERG; higher = less effect of the substance).
Sequence of human ether-à-go-go-related gene (hERG) potassium channel (Q12809 whole entry, looked up): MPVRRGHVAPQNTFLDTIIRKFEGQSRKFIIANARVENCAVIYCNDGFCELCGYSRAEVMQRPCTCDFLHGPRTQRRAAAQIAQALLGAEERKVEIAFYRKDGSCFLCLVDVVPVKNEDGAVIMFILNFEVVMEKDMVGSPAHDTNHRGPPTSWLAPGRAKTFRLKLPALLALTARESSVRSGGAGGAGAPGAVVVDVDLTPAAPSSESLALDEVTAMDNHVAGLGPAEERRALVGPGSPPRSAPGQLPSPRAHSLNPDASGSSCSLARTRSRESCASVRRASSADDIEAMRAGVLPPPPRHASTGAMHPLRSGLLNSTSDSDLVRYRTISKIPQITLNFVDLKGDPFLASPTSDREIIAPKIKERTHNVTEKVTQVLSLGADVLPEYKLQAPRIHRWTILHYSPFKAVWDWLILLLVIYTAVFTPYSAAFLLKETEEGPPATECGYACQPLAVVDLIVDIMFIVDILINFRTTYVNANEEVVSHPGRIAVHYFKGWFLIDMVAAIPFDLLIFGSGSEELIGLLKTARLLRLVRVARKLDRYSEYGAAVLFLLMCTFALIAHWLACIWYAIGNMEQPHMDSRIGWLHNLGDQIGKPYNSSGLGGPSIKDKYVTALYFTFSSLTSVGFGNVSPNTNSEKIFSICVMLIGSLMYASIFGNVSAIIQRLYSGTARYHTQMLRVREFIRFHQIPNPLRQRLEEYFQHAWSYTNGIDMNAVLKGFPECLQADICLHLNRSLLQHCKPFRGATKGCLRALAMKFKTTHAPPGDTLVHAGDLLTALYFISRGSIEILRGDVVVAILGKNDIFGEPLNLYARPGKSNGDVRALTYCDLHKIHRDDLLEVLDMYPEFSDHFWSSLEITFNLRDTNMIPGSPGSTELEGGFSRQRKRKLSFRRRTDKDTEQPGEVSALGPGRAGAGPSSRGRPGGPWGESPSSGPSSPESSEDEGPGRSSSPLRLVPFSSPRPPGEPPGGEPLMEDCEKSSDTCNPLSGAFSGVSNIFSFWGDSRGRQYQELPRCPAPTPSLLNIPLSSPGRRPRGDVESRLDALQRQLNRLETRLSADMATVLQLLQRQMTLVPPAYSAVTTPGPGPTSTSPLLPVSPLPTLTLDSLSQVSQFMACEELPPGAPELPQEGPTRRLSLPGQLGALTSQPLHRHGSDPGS
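Also: peak tail current of the secondary pulse compared with the same well before compound.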

In order of rising “hERG current change (%, negative = inhibition) at 10uM” value:
1. CCOc1cccc2sc(N(CCCN(C)C)C(=O)c3ccc(S(=O)(=O)N(C)c4ccccc4)cc3)nc12.Cl  -83.7%
2. CCOc1ccc(C(=S)N2CCN(C)CC2)cc1  -82.2%
3. O=C(CCNS(=O)(=O)c1ccc(OC(F)(F)F)cc1)N1CCN(C/C=C/c2ccccc2)CC1  -81.5%
4. CCOc1cccc2sc(N(CCCN(C)C)C(=O)Cc3ccccc3)nc12.Cl  -80.2%
5. CCOc1ccc(C(=O)N2CCN(c3cccc(C)c3C)CC2)cc1  -79.9%
6. CCOc1cccc2sc(N(CCCN(C)C)C(=O)c3ccc(S(=O)(=O)N(C)CC4CCCO4)cc3)nc12.Cl (stereo not drawn)  -77.4%
7. CCOc1ccc(C(=O)N2CCN(c3cccc(Cl)c3)CC2)cc1  -73.7%
8. CCOc1ccc2ccccc2c1CNCCc1ccc(S(N)(=O)=O)cc1.Cl  -73.1%
9. CCOc1cccc2sc(N(CCCN(C)C)C(=O)c3ccc(C(=O)c4ccccc4)cc3)nc12.Cl  -72.1%
10. CCOc1ccc(C(=O)N2CCCN(C(=O)c3ccc(OCC)cc3)CC2)cc1  -71.8%
11. CCOc1cc(CNCCc2ccc(S(N)(=O)=O)cc2)cc(Cl)c1OCc1ccccc1.Cl  -70.7%
12. CCOc1ccc(C(=O)N2CCN(Cc3ccccc3)CC2)cc1  -69.3%
13. COc1ccc(OC)c(NC(=O)c2cc(S(=O)(=O)N(C)C)ccc2N2CCCC2)c1  -68.1%
14. CCN1CCN(C(=S)c2ccc(OC)cc2)CC1  -64.8%
15. COC(=O)C1=C(C)N(Cc2ccccc2)C(=NCCc2ccccn2)N[C@H]1c1cccc(F)c1  -60.4%
16. COc1ccc(C(C)(C)C)cc1NC(=O)c1cc(S(=O)(=O)N(C)C)ccc1N1CCCC1  -60%
17. CCN1C(=NCCc2ccccn2)N[C@@H](c2cccc(F)c2)C(C(=O)OC)=C1C  -56.7%
18. CCOc1cc(CNCCc2ccc(S(N)(=O)=O)cc2)ccc1OCc1ccccc1.Cl  -55.9%
19. CCOc1ccc(S(=O)(=O)NCCC(=O)N2CCN(Cc3ccccc3)CC2)cc1  -54.2%
20. COc1cc(Cl)c(C)cc1NC(=O)c1cc(S(=O)(=O)N(C)C)ccc1N1CCCC1  -51.8%
21. C=CCNC(=O)/C(=C\C=C\c1ccccc1)NC(=O)c1ccccc1Cl  -49.7%
22. Cc1ccc(S(=O)(=O)NCCC(=O)N2CCN(C/C=C/c3ccccc3)CC2)cc1  -49.5%
23. O=C(CCNS(=O)(=O)c1ccccc1F)N1CCN(C/C=C/c2ccccc2)CC1  -47.8%
24. Cc1cc(C)c2nc(N(CCN(C)C)C(=O)c3ccc(S(=O)(=O)N(C)CC4CCCO4)cc3)sc2c1.Cl (stereo not drawn)  -43.6%
25. CN(C)CCN(C(=O)c1ccc(S(=O)(=O)N(C)CC2CCCO2)cc1)c1nc2cc3c(cc2s1)OCO3.Cl (stereo not drawn)  -43.2%
26. CCOc1cccc2sc(N(CCN(C)C)C(=O)/C=C/c3cccs3)nc12.Cl  -40.7%
27. CCOc1cccc2sc(N(CCCN(C)C)C(=O)c3ccc(S(=O)(=O)N(C)Cc4ccccc4)cc3)nc12.Cl  -40.4%
28. CCOc1ccc(CN2CCN(C(=O)c3ccccc3)CC2)cc1  -39.5%
29. CCN(CC)c1ccc(C(=O)N2CCN(Cc3ccccc3)CC2)cc1  -37.8%
30. Cc1cccc(N2CCN(C(=O)c3ccncc3)CC2)c1C  -37%
31. CCOc1cc(CNCCc2ccc(S(N)(=O)=O)cc2)ccc1OCC(=O)NC1CCCCC1.Cl  -36.3%
32. CCOc1ccc(C(=O)N2CCN(c3ccccc3)CC2)cc1  -36.3%
33. COc1ccc(C(=O)N2CCN(c3cccc(Cl)c3)CC2)cc1  -36%
34. CCOc1ccc2nc(N(CCCN(C)C)C(=O)c3ccc(C(=O)c4ccccc4)cc3)sc2c1.Cl  -35.5%
35. CCCNS(=O)(=O)c1ccc(OCC(=O)N2CCN(Cc3ccccc3)CC2)cc1  -28.6%
36. Cc1ccc(NC(=O)c2cc(S(=O)(=O)N(C)C)ccc2N2CCCC2)cc1S(=O)(=O)N(C)C  -26.5%
37. CC(NC(=O)c1ccccc1SCC(=O)N1CCCC1)c1ccccc1 (stereo not drawn)  -26.1%
38. COc1ccc(C(=S)N2CCN(C)CC2)cc1  -22.8%
39. COc1cc(CNCCc2ccccc2)cc(Cl)c1OCc1ccccc1.Cl  -18.7%
40. CCOc1cc(CNCCc2ccc(S(N)(=O)=O)cc2)ccc1OCc1ccc(Cl)cc1.Cl  -18.5%
41. COc1cc2ccccc2cc1C(=O)N1CCCC(C(F)(F)F)C1 (stereo not drawn)  -14.3%
42. CCN1C(=NCCOC)N[C@@H](c2cccc(F)c2)C(C(=O)OC)=C1C  -14.3%
43. COc1ccc(NC(=O)CN(C)C(=O)c2cc(S(=O)(=O)N(C)C)ccc2N2CCCC2)cc1  -13.8%
44. CCCCc1cc(=O)oc2cc(OC(C)C(=O)NCc3ccccn3)c(Cl)cc12 (stereo not drawn)  -13.6%
45. CCOc1ccc(C(=S)N2CCOCC2)cc1  -13.2%
46. COC(=O)C1=C(C)N(Cc2ccccc2)C(=NCc2ccccc2)N[C@H]1c1cccc(F)c1  -11.5%
47. O=C1c2ccccc2CN1CCSC(=S)N1CCOCC1  -8.59%
48. CCNCc1cc(Cl)c(OCc2ccccc2)c(OCC)c1.Cl  -8.51%
49. CCOc1ccc(C(=S)N2CCCC2)cc1  -7.78%
50. CCOC(=O)c1[nH]c2ccccc2c1NC(=S)Nc1cccc(C)c1C  -5.81%
51. O=[N+]([O-])c1ccc(N2CCN(c3ccccc3F)CC2)c(S(=O)(=O)N2CCOCC2)c1  -5.12%
52. CCN1C(=O)NC(=O)/C(=C/c2cc(C)n(-c3sc(C)c(C)c3C#N)c2C)C1=O  -4.66%
53. CCN(Cc1ccccc1)C(=O)COC(=O)c1cc(=O)[nH]c2ccccc12  -4.27%
54. CCOC(=O)N1CCN(c2cccc(C)c2C)CC1  -2.36%
55. CCCCNS(=O)(=O)c1ccc2nc(-c3cccnc3)cc(C(=O)NCC(OC)OC)c2c1  -2.03%
56. CCOc1cccc(NC(=O)CSc2nc(C)c3c(c2C#N)CCCC3)c1  0.331%
57. CCOc1ccc(C(=O)N2CCCCCC2)cc1  2.03%
58. O=C(Nn1cc(C(=O)N2CCN(c3ccccc3F)CC2)c2ccccc2c1=O)c1cnccn1  2.84%
59. COC(=O)CCCC1=CC2=CC(=O)C(C)(OC(=O)c3cccs3)C(=O)C2=CN1CCCCO (stereo not drawn)  3.74%
60. COc1ccc(-c2c(C)nc(N)nc2-c2ccc(OCc3ccc(C)cc3)cc2O)cc1OC  4.25%
61. COc1ccc(CCNC(=O)c2cc(S(=O)(=O)N(C)C)ccc2N2CCCC2)cc1  4.26%
62. CCOc1cc(CNCCc2ccc(S(N)(=O)=O)cc2)ccc1OCC(=O)NC(C)(C)C.Cl  4.8%
63. COC(=O)c1ccc(C(=O)OC)c(NC(=O)/C=C/C(=O)O)c1  5.06%
64. CCOc1ccc(C(=O)N2CCCC2)cc1  5.24%
65. COc1ccc(CCNC(=O)c2cc(S(=O)(=O)N(C)C)ccc2N2CCCC2)cc1OC  5.99%
66. COC(=O)C1=C(C)N(Cc2ccccc2)C(=NCc2ccc(OC)cc2)N[C@H]1c1cccc(F)c1  6.76%
67. CCN1C(=NCCCCO)N[C@@H](c2cccc(F)c2)C(C(=O)OC)=C1C  6.82%
68. Cc1cc(NC(=O)c2cc([N+](=O)[O-])cc([N+](=O)[O-])c2)n(-c2ccccc2)n1  7.63%
69. CC(C)c1nc2sc3c(c2c(=O)n1N)CC(C)(C)OC3  8.71%
70. COc1ccc(/C=C2\CCn3c2nc2cc(C(=O)O)ccc2c3=O)cc1  9.07%
71. CCCC(=O)N(CCN1CCOCC1)c1nc2c(OCC)cccc2s1.Cl  9.08%
72. CCOc1ccccc1OCC(=O)NCCc1ccc(S(N)(=O)=O)cc1  10.9%
73. CCN1CCN(C(=S)c2ccc(O)cc2)CC1  11%
74. Cc1ccc(S(=O)(=O)NCCC(=O)N2CCN(Cc3ccccc3)CC2)cc1  11%
75. Cc1ccc(C(C)NC(=O)C23CC4CC(CC(C4)C2)C3)cc1 (stereo not drawn)  11.4%
76. CCCn1c(SCC(=O)Nc2ccc(C(=O)Nc3ccccc3OC)cc2)n[nH]c1=O  11.9%
77. CC(NC(=O)CCNC(=O)c1ccco1)c1ccc(F)cc1 (stereo not drawn)  12.3%
78. COc1ccc(NC(=O)c2cc(S(=O)(=O)N(C)C)ccc2N2CCCC2)cc1Cl  12.7%
79. COc1ccc(C(C)=O)cc1CSc1nc2cc(C(=O)O)ccc2c(=O)n1Cc1ccccc1  12.7%
80. Br.COc1ccc(-c2csc(CCN3N=C(C)CC3=O)n2)cc1  12.7%
81. CCOc1cccc2sc(N(CCCN(C)C)C(=O)c3ccc(S(=O)(=O)N4CCc5ccccc5C4)cc3)nc12.Cl  13.7%
82. CNC(=O)c1[nH]cnc1C(=O)NCC(=O)OCc1ccccc1  13.9%
83. CN(C)CCNc1cnn(-c2ccccc2)c(=O)c1Cl  14.2%
84. COc1cc(C(=O)NNC(=O)c2cc(S(=O)(=O)N(C)C)ccc2N2CCCC2)cc(OC)c1OC  15.1%
85. CCCCP(=O)(CCCC)Cc1ccccc1  15.3%
86. CC(C)(C)NC(=S)NNC(=O)c1ccncc1  15.4%
87. CCCS(=O)(=O)N1CCCC(C(=O)N2CCC3(CC2)OCCO3)C1 (stereo not drawn)  15.7%
88. CC(C)C[C@H](NC(=O)C1CC(=O)N(c2ccc3c(c2)OCO3)C1)C(=O)NC1CCCCC1 (stereo partly drawn)  22.4%
89. CC(=O)NC(Nc1nc2c(s1)CCCC2)(C(F)(F)F)C(F)(F)F  23.8%
90. Cn1c(SCC(=O)N2CCCC2=O)nc2ccccc21  28.2%
